{
  "source": "PubChem BioAssay (EPA / NIEHS)",
  "note": "Inconclusive results are not listed. The source made the active and inactive calls. How the source made its calls: active means hit-call score of the fitted dose curve at least 0.9, where 1 is the maximum; inconclusive means response in the unintended direction; inactive means score below 0.9.",
  "data": [
    {"assay": "ACEA_ER_AUC_viability: ACEA Biosciences xCELLigence Real-Time Cell Analysis on Estrogen Receptor Agonism for Viability (AID 2283782)", "method_in_brief": "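Read-out: real-time electrical impedance (RT-CES) area under curve, loss of signal taken as reduced viability, normalized to DMSO baseline. T-47D cells, charcoal-stripped serum medium, compounds up to 100 uM final, continuous exposure, 80 h.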", "values": [
      {"compound": "CCc1ccccc1C", "outcome": "inactive"},
      {"compound": "ClC1=C(Cl)[C@]2(Cl)[C@@H]3[C@@H](Cl)[C@@H](Cl)C[C@@H]3[C@@]1(Cl)C2(Cl)Cl", "outcome": "inactive"},
      {"compound": "NC(=O)CF", "outcome": "inactive"},
      {"compound": "CCC[CH2][Sn]([CH2]CCC)([CH2]CCC)[O]C(=O)c1ccccc1", "AC50": "1.28 µM (active)"},
      {"compound": "COc1ccccc1OC", "outcome": "inactive"},
      {"compound": "CC(=O)OC(c1ccccc1)C(Cl)(Cl)Cl", "note": "(stereo not given)", "outcome": "inactive"},
      {"compound": "O=CC=O", "outcome": "inactive"},
      {"compound": "ClC1=C(Cl)[C@]2(Cl)[C@H]3[C@H]([C@H]4C=C[C@H]3C4)[C@@]1(Cl)C2(Cl)Cl", "AC50": "83.2 µM (active)"},
      {"compound": "CCc1ccccc1N", "outcome": "inactive"},
      {"compound": "ClCc1ccccn1", "AC50": "50 µM (active)"},
      {"compound": "Oc1cccc2cccnc12", "outcome": "inactive"},
      {"compound": "O=C(Cl)c1ccc(Cl)cc1", "outcome": "inactive"},
      {"compound": "Oc1c(I)cc(I)cc1I", "AC50": "87.9 µM (active)"},
      {"compound": "N#Cc1ccccn1", "outcome": "inactive"},
      {"compound": "O=C(O)Cc1ccccc1", "AC50": "50 µM (active)"},
      {"compound": "CCOP(=S)(OCC)SCCS(=O)(=O)CC", "AC50": "57.6 µM (active)"},
      {"compound": "COc1cc2c(cc1OC)[C@@]13CCN4CC5=CCO[C@H]6CC(=O)N2[C@H]1[C@H]6[C@H]5C[C@H]43", "outcome": "inactive"},
      {"compound": "CCC1(c2ccc(N)cc2)CCC(=O)NC1=O", "note": "(stereo not given)", "outcome": "inactive"},
      {"compound": "COC(=O)Cc1ccccc1", "AC50": "30.7 µM (active)"},
      {"compound": "COP(=O)(OC)OC", "outcome": "inactive"},
      {"compound": "O=C/C=C/c1ccccc1", "outcome": "inactive"},
      {"compound": "Clc1ccc(COC(Cn2ccnc2)c2ccc(Cl)cc2Cl)cc1", "note": "(stereo not given)", "AC50": "21.5 µM (active)"},
      {"compound": "[O-][Cl+2]([O-])O", "outcome": "inactive"},
      {"compound": "CCC(C)c1cccc(C(C)CC)c1O", "note": "(stereo not given)", "AC50": "77.1 µM (active)"},
      {"compound": "CC(C)OC(=O)Nc1ccccc1", "outcome": "inactive"},
      {"compound": "CC(C)(OO)c1ccccc1", "AC50": "14.7 µM (active)"},
      {"compound": "COC[C@H](C)N(C(=O)CCl)c1c(C)csc1C", "outcome": "inactive"},
      {"compound": "Nc1cccc(Cl)c1", "outcome": "inactive"},
      {"compound": "CCCCP(CCCC)CCCC", "AC50": "27.9 µM (active)"},
      {"compound": "O=C(O)C(F)(F)C(F)(F)C(F)(F)C(F)(F)C(F)(F)C(F)(F)C(F)(F)C(F)(F)C(F)(F)C(F)(F)F", "outcome": "inactive"}
    ]}
  ]
}
